Bioassay records deposited in PubChem BioAssay by National Center for Advancing Translational Sciences (NCATS).
FMDV inh – High Throughput Screening for Foot and Mouth Disease Virus Antivirals; FMDV antiviral cell-based qHTS; Potency, µM (titrated, usually from 57.9 µM), usual class: inhibitors; 410,000 tested, 1.2% active; calls by dose curve; tested in HEK293T cells; note: read-out not given here; nearly all actives have a fitted effect of over 45% in size
MARV entry inh – qHTS for inhibitors of binding or entry into cells for Marburg Virus | 300,000 tested, 1.8% active | AID 540276, 2011 | Marburg virus pseudotyped entry inhibition, cell reporter | Potency, µM (titrated, usually from 37.8 µM), most hits filed as inhibitors; calls by dose curve; tested in HEK293 cells
LASV entry inh – qHTS for Inhibitors of binding or entry into cells for Lassa Virus; Lassa virus pseudotype entry inhibition, cell reporter; 300,000 tested, 1.2% active; Potency, µM (top dose mostly 37.9 µM), usual class: inhibitors; AID 540256, 2011; calls by dose curve; tested in HEK293 cells; note: nearly all actives have a fitted effect of over 50% in size
HCMV inh – qHTS Assay for inhibitors of the human cytomegalovirus (HCMV). AID 1259415, 2018. HFF cells, HCMV-luciferase reporter, 72 h; hits give low values. activity change, negative = inhibition, % at 57.5 µM. 410,000 tested, 4.5% active; in the data active = activity change below about -60%; inconclusive = no clear call, values can overlap the other calls; inactive = above about -39%
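Compounds were evaluated in HFFs infected with an HCMV luciferase reporter virus (MOI 1 PFU/cell). Luciferase in lysates collected 72 h post infection served as the replication measure.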
HCV inhibitor – qHTS Assay for Inhibitors of Hepatitis C Virus (HCV) | Huh7.5.1 HCVcc-Cre infection, luciferase reporter, 44 h | Potency, µM (titrated, usually from 41.8 µM), actives largely listed as inhibitors | 340,000 tested, 3.4% active; active = well fitted inhibition curve with a large enough effect; inconclusive = small, poorly fitted or top-dose-only effect, or another doubt; inactive = no such curve, though single readings can be large or run the other way
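After 44 h co-culture of compound, cells and HCVcc-Cre (~0.5 moi), substrate is added for 15 min at room temperature and luciferase measured over 15 sec. Cells were seeded at 1,000/well and pre-cultured 4 h.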
Each line names hits and unclear results; the compound was inactive in the other large screens; ! = repeats disagree. This is a sample that favours compounds with a hit; in the whole collection about 7.9% have one here.

COc1cc(NC(=O)C2=C(N3CCOCC3)/C(=C\c3ccc(Cl)cc3Cl)CC2)cc(OC)c1OC	FMDV inh 14.1µM, MARV entry inh inconclusive, LASV entry inh inconclusive, HCV inhibitor inconclusive
COc1ccccc1N1CCN(S(=O)(=O)CCNC(=O)Cc2ccc(Cl)cc2)CC1	FMDV inh inconclusive, HCMV inh inconclusive (no result: MARV entry inh, HCV inhibitor)
CC(=O)c1ccc(Nc2cc(C)nc3ccccc23)cc1	MARV entry inh 2.82µM, LASV entry inh inconclusive, HCMV inh inconclusive, HCV inhibitor inconclusive
O=C(Nc1cccc(Br)c1)c1ccc(Cl)c(S(=O)(=O)N2CCOCC2)c1	MARV entry inh inconclusive, LASV entry inh inconclusive, HCMV inh -98, HCV inhibitor 4µM (no result: FMDV inh)
CCCCC(CC)C(=O)Nc1ncc([N+](=O)[O-])s1 (centres undefined)	FMDV inh inconclusive, MARV entry inh inconclusive, LASV entry inh inconclusive, HCMV inh -74.5, HCV inhibitor inconclusive
CN(C)c1ccc(C(=S)NCc2ccco2)cc1	FMDV inh 15.8µM, MARV entry inh inconclusive, LASV entry inh inconclusive
O=C(NCC(=O)N1CCN(Cc2ccccc2)CC1)c1cc(Cl)cc([N+](=O)[O-])c1	FMDV inh inconclusive, HCMV inh -86, HCV inhibitor inconclusive (no result: MARV entry inh, LASV entry inh)
CSc1nccc(Oc2cccc(C#N)c2)n1	HCMV inh -61
CC1CN(CC(=O)c2ccccc2Cl)CC(C)O1 (centres undefined)	HCMV inh -61.4
Cn1c(=O)[nH]c(=O)c2c1nc(NN)n2CCOc1ccccc1	none
Cc1ccccc1C(=O)OCc1cc(=O)n2nc(C3CCCCC3)sc2n1	LASV entry inh inconclusive (no result: MARV entry inh, HCV inhibitor)
c1ccc(N2CCN(c3ncnc4[nH]ncc34)CC2)cc1	FMDV inh inconclusive, HCMV inh inconclusive (no result: MARV entry inh, HCV inhibitor)
CC(C)OC(=O)c1cccnc1SCC(=O)Nc1ccc(C(F)(F)F)cc1Cl	none (no result: MARV entry inh, HCV inhibitor)
O=C(NC1CCN(Cc2ccccc2Cl)CC1)c1ccccc1	none (no result: MARV entry inh, LASV entry inh)
COC(=O)CNC(c1ccccc1Cl)c1cc(Br)ccc1NS(=O)(=O)c1ccc(C)cc1 (centres undefined)	MARV entry inh inconclusive, LASV entry inh inconclusive, HCMV inh -69.7, HCV inhibitor inconclusive
O=C(CSc1nnc(Cn2nnc3ccccc32)o1)N(Cc1ccc(F)cc1)c1ccccc1	MARV entry inh inconclusive, LASV entry inh inconclusive, HCMV inh -100, HCV inhibitor 1.6µM (no result: FMDV inh)
COc1ccc(CNC(=O)OCCN2CCN(S(=O)(=O)c3ccc(C)cc3)CCC2=O)cc1	MARV entry inh inconclusive, HCMV inh -65.2
CC1=C(C(=O)Nc2ccccc2)C(c2ccncc2)n2nc(SCc3ccccc3F)nc2N1 (centres undefined)	none (no result: HCV inhibitor)
COc1ccc(-n2c(Cn3nnc4ccccc43)nnc2SCC(=O)O)cc1	none
Cc1cccc(-c2nc3c(c(SCC(=O)N4CCOCC4)n2)Cc2c(CO)cnc(C)c2O3)c1	MARV entry inh inconclusive, LASV entry inh inconclusive, HCV inhibitor 11µM (no result: HCMV inh)
COc1ccccc1-c1nc2c(c(SCC(=O)Nc3ccc(C)c(C)c3)n1)Cc1c(CO)cnc(C)c1O2	HCMV inh -76 (no result: MARV entry inh, HCV inhibitor)
COc1cc(OC)cc(N(C(=O)C2COc3ccccc3O2)C(C(=O)NC2CCCCC2)c2ccc(O)cc2)c1 (centres undefined)	MARV entry inh inconclusive, LASV entry inh inconclusive, HCMV inh -77, HCV inhibitor inconclusive
COc1ccc(Nc2nc(-c3cccc(OC)c3O)nc3ccccc23)cc1	HCMV inh inconclusive, HCV inhibitor 5.6µM (no result: MARV entry inh, LASV entry inh)
COCCN1C(=O)NC(c2ccco2)C(C(=O)OC)=C1C (centres undefined)	none (no result: FMDV inh, LASV entry inh, HCMV inh, HCV inhibitor)
Cc1ccc(NC(=O)CCc2nnc3n(C)c(=O)c4sccc4n23)cc1C	none (no result: HCV inhibitor)
CC(=O)Oc1ccc(-c2ccc(C(=O)Nc3cccc(S(=O)(=O)N4CCOCC4)c3)cc2)cc1	FMDV inh inconclusive, MARV entry inh inconclusive, LASV entry inh inconclusive, HCMV inh -98, HCV inhibitor inconclusive
O=S1(=O)c2ccccc2N(Cc2cccc(Cl)c2)c2ccccc21	FMDV inh inconclusive (no result: MARV entry inh, HCV inhibitor)
COC(=O)C(=Cc1ccccc1[N+](=O)[O-])C(=O)OC	FMDV inh 16µM, HCMV inh -96, HCV inhibitor inconclusive (no result: MARV entry inh, LASV entry inh)
O=C(NCc1ccc(Cl)cc1)N1CCN(Cc2ccccc2)CC1	HCMV inh -93, HCV inhibitor inconclusive (no result: MARV entry inh, LASV entry inh)
Cc1ccc(C)c(NC(=O)Cn2cc(S(=O)(=O)Cc3cccc(Cl)c3)c3ccccc32)c1	HCMV inh inconclusive (no result: MARV entry inh, HCV inhibitor)
O=C(CSc1nnc2scc(-c3ccccc3)n12)Nc1nsc(-c2ccc(Cl)cc2)n1	FMDV inh inconclusive, MARV entry inh inconclusive, HCMV inh -73
O=c1c2ccccc2nc2n1C(CSCc1ccc(Cl)cc1Cl)CS2 (centres undefined)	FMDV inh 18µM, MARV entry inh inconclusive
O=C(CSc1nnc(Cn2nnc3ccccc32)o1)Nc1ccc(Cl)cc1	none
CCOc1ccc(-c2[nH]ncc2-c2ccc(OC)c(OC)c2)c(O)c1	MARV entry inh inconclusive, LASV entry inh inconclusive, HCMV inh inconclusive, HCV inhibitor inconclusive
CCc1nnc2c(Nc3ccc(Br)c(C)c3)nc3ccccc3n12	none (no result: MARV entry inh, HCV inhibitor)
Cc1nc(CC(=O)Nc2nc(C(C)(C)C)cs2)cs1	MARV entry inh inconclusive, LASV entry inh inconclusive
CCCn1c(SCc2ccc(Cl)cc2)nc2c1c(=O)[nH]c(=O)n2C	FMDV inh inconclusive, LASV entry inh 16µM, HCMV inh inconclusive
NC(=O)C1CCN(c2nc(-c3ccccc3Br)cs2)CC1	HCMV inh -74 (no result: MARV entry inh, LASV entry inh, HCV inhibitor)
Cc1nc2c(-c3ccccc3)c(C)nn2c(C)c1CCC(=O)Nc1ccccc1F	FMDV inh inconclusive, LASV entry inh inconclusive (no result: HCV inhibitor)
Cc1c(C(=O)N2CCCCCC2)c(S(=O)(=O)NCc2ccccc2)c(C)n1C	none (no result: MARV entry inh, HCV inhibitor)
COc1ccc(CNC(=O)/C=C/c2ccccc2[N+](=O)[O-])cc1	none (no result: MARV entry inh, LASV entry inh)
Cc1ccc(-n2nc(C(=O)Nc3ccc(F)cc3Cl)c(=O)n(C)c2=O)cc1	none (no result: MARV entry inh, HCV inhibitor)
CNC(=O)Oc1ccc2ncccc2c1	none
Cc1ccc(S(=O)(=O)c2nc(-c3ccco3)oc2SC(C)c2ccccc2)cc1 (centres undefined)	none (no result: HCV inhibitor)
O=C(Cc1cccs1)Nc1nc(-c2ccccc2)cs1	FMDV inh inconclusive, MARV entry inh inconclusive, LASV entry inh 1.6µM, HCV inhibitor inconclusive
O=C(NC(CC(=O)N1CCN(c2ccccc2O)CC1)c1ccccc1)c1ccccc1Cl (centres undefined)	MARV entry inh inconclusive, HCV inhibitor inconclusive
COc1ccc2c(c1)CO[C@H]([C@H](O)CO)[C@H]2C=Cc1ccccc1	LASV entry inh inconclusive (no result: FMDV inh, HCMV inh, HCV inhibitor)
CCc1nn(-c2ccccc2)c(N)c1C#N	none
